Screening results as filed in PubChem BioAssay.
The entries come from a sample that favours hits as a whole.
Pf Dd2 growth: inhibitors of Plasmodium falciparum Dd2 growth; hit rate 4.3% among 120,000; Potency, µM (titrated, usually from 28.9 µM), hits mostly inhibitors; P. falciparum Dd2 growth, SYBR Green, 72 h; AID 1347417; active = well fitted inhibition curve with a large enough effect; also: nearly all actives have a fitted effect of over 65% in size
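Infected erythrocytes (Dd2, 0.3% parasitemia, 2.5% hematocrit final) are added to compound in RPMI-1640/Albumax II medium, grown 72 h at 37C in low oxygen, then lysed with saponin/Triton-X containing SYBR Green and read by fluorescence.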
Large screens that a line does not name were inactive.

COCC(=O)Nc1ccc(-c2c(-c3ccccc3OC)nn(-c3ccc(C)cc3)c2OC(C)=O)cc1	none
CCOCc1nc(C2CCCN(C(=O)Cc3ccc(OC)cc3)C2)no1 (stereo not given)	none
O=C(Nc1cc2c(cc1C(=O)c1ccccc1Cl)OCCO2)c1ccc(Br)cc1	none
CCN(CC)C(=O)CCc1c(C)nn(-c2ccccc2C)c1Oc1cccc(F)c1	none
CCc1ccc(NC(=O)C2CCCN2S(=O)(=O)c2cccc3nsnc23)cc1 (stereo not given)	none
Cn1ccc2c(C(=O)NCCC(N)=O)nc(-c3ccccc3)cc21	none
O=C(NC1CCCCC1)NC1CCN(C(=O)N2CC3CC(C2)[C@H]2CCCC(=O)N2C3)CC1 (stereo not given in full)	none
O=C(Cc1ccc(Cl)cc1)N1CCC2(CC1)CN(C1CCC1)CC2CO (stereo not given)	Pf Dd2 growth 8.9µM
COc1ccc(NC(=O)Cn2c(=O)n(CC(=O)NCCc3ccccc3)c(=O)c3ccccc32)cc1	none
COc1cc(=O)n2c(c1C(=O)Nc1cc(Cl)ccc1F)CCCC2	none
FC(F)(F)Oc1ccc2c(c1)NC(c1ccncc1)=NC(c1cccs1)=N2	none
Cc1c(CC(=O)N2CCOCC2)c2c(n1Cc1ccccc1F)CCCC2=O	none
COc1ccc(NC(=O)c2c(NCc3ccc(OC)c(OC)c3OC)sc3c2CCC3)c(OC)c1	Pf Dd2 growth 10µM
Cc1cn2nc(C(=O)NCc3ccncc3)cc2c(=O)[nH]1	none
COCc1nncn1C1CCN(S(=O)(=O)c2cccc(C)c2)CC1	none
Cc1cc(CNC(=O)c2cc(-c3ccccc3)cc3c2OCCN3C)no1	none
CC(=O)Nc1cc(-c2cc(C(=O)NCc3cc(C)on3)c3c(c2)N(C)CCO3)ccn1	Pf Dd2 growth 7.9µM
O=C(c1ccc(F)cc1)N1CCC2(CC1)CC(Cc1ccccc1)=NO2	none
C#CCNC(=O)[C@@H]1Cc2cn(Cc3nccn3C)c3cccc(c23)[C@H](CC(C)C)N1	Pf Dd2 growth 10µM
Cc1cccc(Nc2ncnc3onc(-c4ccc(Cl)cc4)c23)c1C	none
O=C(CN1C(=O)NC(c2ccc(Cl)cc2)C2=C1COC2=O)Nc1ccc2c(c1)CCC2 (stereo not given)	none
Cc1ccc(C2c3cc(OCc4nc(C(=O)NCC(C)C)co4)ccc3CCN2C(=O)C2CC2)cc1 (stereo not given)	none
COCc1ccc2c(c1)c(OC(C)(C)C(=O)NC1CCC(O)CC1)nn2Cc1ccccc1 (stereo not given)	none
Cc1ccnc(NC(=O)C2c3ccccc3C(=O)N(CC(C)C)C23CCCC3)c1 (stereo not given)	Pf Dd2 growth 5µM
CCOc1ccccc1NS(=O)(=O)c1c(-c2ccc(C)cc2)csc1C(=O)OC	Pf Dd2 growth 10µM
Cc1ccc2c(c1)-c1c(c(C(=O)N3CCN(c4cc(C)ccc4C)CC3)nn1C)CS2	Pf Dd2 growth 13µM
O=C1OCCCN1C1CCN([S+](=O)([O-])c2ccccc2)CC1	none
CC[C@H]1CN(Cc2ccc(OC)cc2O)CC[C@H]1CC(=O)N1CCOCC1	Pf Dd2 growth 7.9µM
COC(=O)c1c(NC(=O)c2ccc(S(=O)(=O)N3CCC(C)CC3)cc2)sc2c1CCN(C)C2	none
O=C(CC1=CCCCC1)N1CCc2nn(CC3CC3)c(=O)n2CC1	none
Cc1ccc(-n2ncc(C(=O)N3CCN(c4ccccn4)CC3)c2C2CCN(C(=O)OC(C)(C)C)CC2)cc1C	none
Cc1nc(CCC(=O)NCc2cc(Cl)cc3c(C)c(-c4ccccc4)[nH]c23)n[nH]1	none
CCNC(=O)c1coc(COc2ccc3c(c2)C(c2ccc(F)cc2)N(C(=O)CC(C)C)CC3)n1 (stereo not given)	Pf Dd2 growth 1.4µM
CC(=O)N1CC2(CCN(CC3CC3)C2)Cc2ccccc21 (stereo not given)	none
COc1cccc(CN2CCc3nc(C(=O)Nc4nc(C)cs4)oc3CC2)c1	none
CC(C)NC(=O)N(C1CC1)C1CCOC2(CCN(C(=O)Cc3ccccc3)CC2)C1 (stereo not given)	none
COc1ccccc1C(CC(=O)NCC(C)C)c1cn(C)c2ccccc12 (stereo not given)	none
CCOC(=O)c1c(NC(=O)c2ccc(C)c(C)c2)sc2c1CCCCC2	none
CC(=O)Nc1ccc(S(=O)(=O)N[C@H]2CO[C@H]3[C@@H]2OC[C@@H]3n2nnnc2Oc2cccc(N3CCOCC3)c2)cc1	none
COc1ccc(Cl)cc1NC(=O)c1c(NCc2cccs2)sc2c1CCC(C)C2 (stereo not given)	Pf Dd2 growth 12.6µM
COC[C@@H]1CN(C(=O)Cc2cccc(OC)c2)C[C@H]1c1ccncc1	none
CCOc1ccc(S(=O)(=O)Nc2nc3ccccc3nc2Nc2ccc(OC)cc2)cc1	none
CCS(=O)(=O)N1C[C@@H]2C(=O)N(CCC3CCN(C(C)C)CC3)C(=O)[C@@H]2C1	none
O=C(c1ccsc1)N1CCC2(CC1)CC(N(Cc1ccc(F)cc1)C1CC1)CCO2 (stereo not given)	Pf Dd2 growth 8.9µM
Cc1cc(=O)n(CC(=O)Nc2ccc3c(c2)OCO3)c(-c2ccc(F)cc2)n1	none
CCOc1ccccc1CN1CCC2(CCN(C(=O)Nc3ccccc3)CC2)Oc2ccccc21	Pf Dd2 growth 7.1µM
COc1ccc(S(=O)(=O)N2CCC(n3cnnc3C3CC3)CC2)cc1	none
CCOC(=O)c1nc(Nc2ccc(C(=O)OC(C)C)cc2)c2ccccc2n1	Pf Dd2 growth 3.2µM
O=C([C@@H]1COCC(=O)N1Cc1ccccc1)N1CCN(Cc2ccc3c(c2)OCO3)CC1	none
CC(CCc1ccccc1)NC(=O)c1noc(-c2ccc[nH]c2=O)n1 (stereo not given)	none
O=C(COc1ccc(-c2nnc3n2CCCC3)cc1)Nc1ccc(F)cc1	Pf Dd2 growth 5.62µM
COCCOC1CCN(C(=O)Cc2cccs2)CC1	none
COc1cc(C(=O)NCCCn2ccnn2)ccc1OC1CCN(C(C)=O)CC1	none
CC(=O)N(Cc1cccnc1)c1nc2c(C)c(C)ccc2s1	none
Cc1cccc(CN2CCC(CNc3ncnc4onc(-c5ccc(Cl)cc5)c34)CC2)c1	none
COc1cc(Cl)cc(C(=O)N2CCC3(CCCNC3)C2)c1 (stereo not given)	none
COCc1ccc2c(c1)c(OC(C)(C)C(=O)NC1CC1)nn2Cc1ccccc1	none
COCCCN1C(=O)c2[nH]nc(-c3ccccc3O)c2C1c1ccc(OCc2ccccc2)cc1 (stereo not given)	Pf Dd2 growth 8.9µM
Cn1ccnc1CNC(=O)C[C@@H]1C[C@H]2O[C@H](CNC(=O)NC3CCC3)[C@@H](O)[C@H]2O1	none
Cc1cccc2nc(C(=O)N3CCC(n4cc(C(C)(C)O)nn4)CC3)cn12	none
Cc1ccn2c(Nc3ccc4c(c3)OCCO4)c(-c3ccccc3O)nc2c1	Pf Dd2 growth 11µM
C[S+](=O)([O-])N1Cc2ccccc2OC2(CCN(C(=O)CCc3ccc(O)cc3)CC2)C1	none
CCCCOC(=O)C1=CN(Cc2ccccc2)S(=O)(=O)N=C1C	none
CC(=O)NCC(=O)N1Cc2ccccc2CC2(CCCN2Cc2ccccc2)C1 (stereo not given)	none
O=C(O)c1ccnc(-c2ccnc(NCCN3CCCCC3=O)n2)c1	none
C#CCN(C)Cc1nc(C2(O)CCN(C)CC2)cs1	none
Cc1ccc(Cl)cc1N1CCN(CCCNC(=O)c2ccc3nc(N4CCCCC4)sc3c2)CC1	none
COc1ccc(N2CC(C(=O)N3CCC(C(=O)N4CCN(Cc5ccccc5)CC4)C3)NC2=O)cc1 (stereo not given)	none
O=C(N[C@H]1C[C@H]2C(=O)NC[C@@H](CCC(=O)N3CCCCC3)N2C1)c1cccs1	none
O=C(NCCc1ccccc1F)C1CN(c2cccc(Cl)c2)C(=O)N1 (stereo not given)	none
CC1(c2ccccc2)N(Cc2ccccc2F)C(=O)OC12CCN(Cc1cccnc1N)CC2 (stereo not given)	none
CCOC(=O)c1c(NC(=O)CSc2cn(CCNC(=O)c3ccccc3F)c3ccccc23)sc2c1CCCC2	none
Cc1noc([C@@H]2CN(C(=O)Cc3ccsc3)C[C@H]2C(N)=O)n1	none
Cc1nnc2n1CCC(N(C)C(=O)c1cncc(Br)c1)CC2 (stereo not given)	none
CCN1CCN(c2cc(C)c3cc(NC(=O)c4ccc(OC)c(OC)c4)ccc3n2)CC1	Pf Dd2 growth 2.82µM
Cn1nccc1C(=O)N1CCC(N2CC(OCC3CC3)C23CCOCC3)CC1 (stereo not given)	none
